Assay outcomes as filed in PubChem BioAssay.
DT40 TDP1 CPT: growth inhibition of DT40 Tdp1-/-;hTDP1 cells with camptothecin (screen for TDP1 inhibitors); chicken DT40 Tdp1-/-;hTDP1 cells + 20 nM CPT, ATP luminescence, 48 h; Potency, µM (titrated, usually from 46.2 µM), actives largely listed as inhibitors; 420,000 tested, 12% active; AID 686979; further: nearly all actives have a fitted effect of over 55% in size
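Chicken DT40 Tdp1-/- cells complemented with human TDP1, 400 cells/well, exposed to compounds plus 20 nM camptothecin for at least 48 h at 37 C; viability read as ATP content by CellTiter-Glo luminescence.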
HepG2 tox: counter-screen for TGF-b inhibitors: cytotoxicity in HepG2 cells; HepG2 CAGA-GFP viability, ATP luminescence, 18 h; Potency, µM (doses to about 46.1 µM), actives largely listed as cytotoxic; 410,000 tested, 0.76% active; AID 588856
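CellTiter-Glo luminescence gave cytotoxicity after 18 hours at 37 degrees C. The cells were HepG2 CAGA-GFP in 1% FBS DMEM, stimulated with 500 pg/mL TGF-beta after compound addition. %Activity was normalised to no-cell wells (complete cell-killing) and DMSO (no toxicity), and curves were fitted and classified.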
DT40 TDP1 no CPT: qHTS for Inhibitors of human tyrosyl-DNA phosphodiesterase 1 (TDP1): qHTS in cells in absence of CPT; DT40 Tdp1-/- hTDP1 cells, no CPT, ATP luminescence, 48 h; Potency, µM (titrated, usually from 46.2 µM), hits mostly inhibitors; 420,000 tested, 15% active; further: nearly all actives have a fitted effect of over 55% in size
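A cellular qHTS used chicken DT40 cells lacking endogenous Tdp1 but carrying stably transfected human TDP1. Compounds were applied without camptothecin, and cell growth kinetics were judged by ATP-dependent luminescence after ≥48 hr.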
IL1B secr inh: inflammasome signaling inhibition, IL-1 beta readout | 360,000 tested, 4.7% active | activity change, % at 57.5 µM | THP-1 LPS/ATP IL-1B secretion, AlphaLISA, 16 h; active compounds read low | AID 743279; in the data active means activity change below about -50%; inconclusive means mostly about -30% to -49%
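THP-1 cells pretreated 1 hr with compounds (up to 57.5 uM final), then stimulated with LPS (250 ng/mL final) plus ATP (1.25 mM final); secreted IL-1B measured by AlphaLISA after 16 hr, decreased signal indicating inhibition.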
TDP1 block: TDP1 (human) enzyme inhibition; Q9NUW8; recombinant TDP1, AlphaScreen DNA substrate cleavage; Potency, µM (top dose mostly 130 µM), hits mostly inhibitors; 350,000 tested, 0.28% active; AID 485290; further: nearly all actives have a fitted effect of over 40% in size
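Steps: enzyme plus compound, 15 min RT; add biotin/phosphotyrosine-FITC oligonucleotide (15 nM final), react 5 min; add donor/acceptor beads (10 ug/ml final), 10 min; read AlphaScreen. Tdp1 at 1 nM final.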
TGFb inhibitor: inhibitors of TGF-b signaling; HepG2 CAGA-GFP TGF-b/SMAD3 reporter, GFP fluorescence, 18 h; TGF-beta stimulated, 500 pg/mL final; Potency, µM (top dose mostly 46.1 µM), usual class: inhibitors; 410,000 tested, 1.2% active; AID 588855; further: nearly all actives have a fitted effect of over 65% in size
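GFP signal (ex488/em500-530) from TGF-beta-stimulated HEPG2 CAGA-GFP cells, 500 pg/mL final, 18 h at 37 degrees C in DMEM plus 1% FBS, normalized to unstimulated and DMSO-stimulated controls.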
A number is an active result; – = inactive; ? = inconclusive; · = not tested or not shown; ! = a repeat was not active; [ ] = dose if it differs, or a comment. An excerpt weighted towards active compounds, which were near 19% of everything screened. Unless noted, the call rests on the fitted dose curve; in most records, active means well fitted curve in the direction sought with a large enough effect; inconclusive means small, poorly fitted or top-dose-only effect, or another doubt; inactive means no such curve, though single readings can be large; an effect the other way counts as inactive or inconclusive.

SMILES	DT40 TDP1 CPT	HepG2 tox	DT40 TDP1 no CPT	IL1B secr inh	TDP1 block	TGFb inhibitor
Cc1nn(CC(=O)Nc2ccc3c(c2)CCC3)c(C)c1[N+](=O)[O-]	–	–	–	–	–	–
Cc1ccccc1OCC(=O)Nc1c(C)ccc2nsnc12	?	–	?	·	–	–
COc1cc2c(cc1OC)C(c1cccc(Br)c1)NC(=O)C2 (centres undefined)	–	–	–	–	·	–
Cc1ccc(C(=O)NC(=S)N2CCN(c3ccc([N+](=O)[O-])cc3)CC2)cc1	?	–	25.9µM	–	–	–
COc1ccc(NC(=O)C2CCN(C(=O)c3sc4nc[nH]c(=O)c4c3C)CC2)cc1Cl	–	–	–	·	–	–
COc1ccc(-c2ccc([C@H]3[C@H]4C=CC[C@@H](C)[C@@H]4C(=O)N3Cc3ccccc3)c(F)c2)cc1OC	18µM	–	16µM	?	–	?
COc1cccc(Nc2ncc3nc(-c4ccccc4)c(=O)n(C)c3n2)c1	?	·	–	·	·	·
O=c1cc(O)c2sc(Nc3cccc(C(F)(F)F)c3)nc2[nH]1	12µM	–	7.3µM	–	–	–
COc1cccc(-c2cnc(C(O)c3cc(Cl)cc(Cl)c3)[nH]2)c1 (centres undefined)	23µM	–	?	–	·	?
COc1cc(OC)cc(-c2c(-c3cccs3)c3cc(-c4cc(OC)c(OC)c(OC)c4)ccc3n2C)c1	?	–	–	–	–	–
O=C(O)c1ccccc1C(=O)NNc1ccc(Cl)cc1Cl	–	–	–	–	–	–
O=C(COC(=O)[C@@H]1CCCN1S(=O)(=O)c1ccccc1F)NCc1ccc2c(c1)OCO2	–	–	–	–	–	–
Cc1ccc(NC(NC(=O)c2cccnc2)C(Cl)(Cl)Cl)cc1 (centres undefined)	?	–	?	–	–	–
NC1=NC[C@@H](Cc2ccc(O)cc2)N1CCc1cccc(F)c1	?	–	–	–	–	–
COc1ccc(CN(C2CCCC2)S(=O)(=O)c2ccc(-n3cnnn3)c(OC)c2)cc1OC	?	–	?	-52	–	?
COC(=O)c1c(C)[nH]c(C(=O)N2CCN(c3ccc(OC)cc3)CC2)c1C	·	·	·	·	–	·
CCCn1c(=O)c2c(ncn2C)n(CCC)c1=O	?	–	3.7µM	–	–	?
COC(=O)CCC(=O)N1CCCC(CO)(Cc2ccccc2F)C1 (centres undefined)	–	–	–	–	·	–
CC(=O)Nc1ccc(-c2csc(NNC(=O)c3ccc(C)cc3)n2)cc1	13µM	–	10.3µM	–	–	–
Cc1nc(-c2ccc(F)cc2)sc1CCNC(=O)c1ccco1	?	–	?	·	–	?
COc1cc(NC(=O)CCc2c(C)nn(-c3ccc(N4CCCCC4)nn3)c2C)cc(OC)c1OC	21µM	–	?	·	–	–
CC(C)(C)Cc1c(-c2ccc(F)cc2)nc2ccc(Cl)cn12	?	–	21µM	–	·	11µM
CON(C)c1nc(OCCNC(=O)OCc2ccc(Cl)cc2Cl)nc(N(C)C)n1	16µM	–	8.2µM	–	–	–
CCOC(OCC)c1nc(N)[nH]c(=O)c1CCCCc1ccccc1	23µM	–	16µM	–	·	–
CC(C)Cc1nc2cc(NS(=O)(=O)N(C)C)cc(C(=O)N3CCN(c4ccccc4)CC3)c2n1C	–[9.04 µM]	·	–	·	·	·
COc1cc(OC)nc(Nc2nc(C(C)N)cs2)n1 (centres undefined)	?	–	?	–	·	–
CCCCC(=O)Nc1ccc(C(N)=O)cc1	–	–	–	–	–	–
Cc1cc(C)n(Cc2ccc(C(=O)Nc3ccc(Br)cc3C)o2)n1	–	–	?	-59.8	–	–
